# Structures can show the parent of a compound that is named as a salt. A number with no mark means an inactive call.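 Rule for the calls: for the amine columns active = adjusted P below 0.05 in both replicates with a change the same way and a mean fold change under 0.8 or over 1.25; inactive = the rest.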
# System: Escherichia coli IAI1
# Experiment: fold change of Cadaverine concentration vs plate DMSO controls (fold change (ratio)); higher = more amine produced, active = hit call of the paper (significant change in both replicates, either direction)
# Settings: incubation time: 27 h, anaerobic, 37 °C
# How it was run: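 Using LC–triple-quadrupole MS with dynamic MRM, amines were quantified against external calibration curves and corrected for drift within each batch. Samples were whole anaerobic mGAM cultures of four gut strains, grown 27 h at 37 °C from OD 0.1 before 1:1 dilution, extracted with cold acetonitrile/methanol containing 0.1% formic acid and centrifuged. Compounds were present at 20 µM final (sweeteners at 50 µM final). The numbers are fold changes versus plate DMSO controls, each the mean of 2 biological replicates.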
row,SMILES,fold change of Cadaverine concentration
1,CCCCCCCCCCCCCCCCCCCCCC(=O)Nc1ccn([C@@H]2O[C@H](CO)[C@@H](O)[C@@H]2O)c(=O)n1 [Enocitabine] (20 µM),1.01
2,COCC1=C(C(=O)OC(C)OC(=O)OC(C)C)N2C(=O)[C@@H](NC(=O)/C(=N\OC)c3csc(N)n3)[C@H]2SC1 (some centres undefined) [Cefpodoxime proxetil] (20 µM),1.43 (active)
3,COc1cccc2c1C(=O)c1c(O)c3c(c(O)c1C2=O)C[C@@](O)(C(=O)CO)C[C@@H]3O[C@H]1C[C@H](N)[C@@H](O)[C@H](C)O1 [Epirubicin hydrochloride] (20 µM),1.04
4,CN1CCCN(C(c2ccccc2)c2ccc(Cl)cc2)CC1 (centres undefined) [Homochlorcyclizine dihydrochloride] (20 µM),0.885
5,COc1ccc(/C=C/C(=O)Nc2ccccc2C(=O)O)cc1OC [Tranilast] (20 µM),0.995
6,CC(C)Nc1ncccn1 [Isaxonine] (20 µM),1.01
7,CC(=O)N[C@@H](CS)C(=O)O [Acetylcysteine] (20 µM),1.02
8,C=C1C[C@@]23CC[C@H]4[C@@](C)(CCC[C@@]4(C)C(=O)O[C@@H]4O[C@H](CO)[C@@H](O)[C@H](O)[C@H]4O)[C@@H]2CC[C@]1(O[C@@H]1O[C@H](CO)[C@@H](O)[C@H](O)[C@H]1O[C@@H]1O[C@H](CO)[C@@H](O)[C@H](O)[C@H]1O)C3 [Stevioside] (50 µM),1.04
9,Nc1ccc(S(=O)(=O)Nc2nccs2)cc1 [Sulfathiazole] (20 µM),1.03
10,CC(=O)OCC(=O)[C@@]1(O)CC[C@H]2[C@@H]3CCC4=CC(=O)C=C[C@]4(C)[C@@]3(F)[C@@H](O)C[C@@]21C [Isoflupredone acetate] (20 µM),0.988
11,CC(=O)CCCCn1c(=O)c2c(ncn2C)n(C)c1=O [Pentoxifylline] (20 µM),1.04
12,CCN(CC)CCOC(=O)C1(C2CCCCC2)CCCCC1 [Dicyclomine hydrochloride] (20 µM),1
13,CC(=O)OCC(=O)[C@@]1(O)[C@H](C)C[C@H]2[C@@H]3CCC4=CC(=O)C=C[C@]4(C)[C@@]3(F)[C@@H](O)C[C@@]21C [Dexamethasone acetate] (20 µM),1.02
14,Cc1nc2n(c(=O)c1CCN1CCC(c3noc4cc(F)ccc34)CC1)CCCC2O (centres undefined) [Paliperidone] (20 µM),0.993
15,O=C(Nc1cccc2c(=O)cc(-c3nnn[nH]3)oc12)c1ccc(OCCCCc2ccccc2)cc1 [Pranlukast] (20 µM),1.03
16,CCC(Cc1c(I)cc(I)c(N)c1I)C(=O)O (centres undefined) [Iopanoic acid] (20 µM),1.04
17,C/C(=C\C(=O)OCCCCCCCCC(=O)O)C[C@@H]1OC[C@H](C[C@@H]2O[C@H]2[C@@H](C)[C@H](C)O)[C@@H](O)[C@H]1O [Mupirocin] (20 µM),0.209 (active)
18,CC(Oc1c(Cl)cccc1Cl)C1=NCCN1 (centres undefined) [Lofexidine] (20 µM),1.01
19,CCOc1ccc(NC(=O)CC(C)O)cc1 (centres undefined) [Bucetin] (20 µM),0.977
20,CN(C)CCc1c[nH]c2ccc(Cn3cncn3)cc12 [Rizatriptan benzoate] (20 µM),1.02

row,SMILES,fold change of Cadaverine concentration
1,CC(C)OC(=O)C(C(=O)OC(C)C)=C1SC=CS1 [Malotilate] (20 µM),0.949
2,CC1CS(=O)(=O)CCN1/N=C/c1ccc([N+](=O)[O-])o1 (centres undefined) [Nifurtimox] (20 µM),0.974
3,CC(=O)OCC(=O)[C@@]12OC3(CCCC3)O[C@@H]1C[C@H]1[C@@H]3CCC4=CC(=O)C=C[C@]4(C)[C@@]3(F)[C@@H](O)C[C@@]12C [Amcinonide] (20 µM),1.04
4,OC[C@H]1O[C@@H](c2ccc(Cl)c(Cc3ccc(O[C@H]4CCOC4)cc3)c2)[C@H](O)[C@@H](O)[C@@H]1O [Empagliflozin] (20 µM),1.02
5,CC(CN(C)C)CN1c2ccccc2Sc2ccccc21 (centres undefined) [Trimeprazine tartrate] (20 µM),1.02
6,CCC(=O)O[C@]1(C(=O)SCF)[C@H](C)C[C@H]2[C@@H]3C[C@H](F)C4=CC(=O)C=C[C@]4(C)[C@@]3(F)[C@@H](O)C[C@@]21C [Fluticasone propionate] (20 µM),0.995
7,OC[C@H]1O[C@@H](n2cnc3cncnc32)[C@H](O)[C@@H]1O [Nebularine] (20 µM),0.943
8,C=C1[C@H](CO)[C@@H](O)C[C@@H]1n1cnc2c(=O)[nH]c(N)nc21 [Entecavir] (20 µM),1.04
9,O=C1CN(/N=C/c2ccc(-c3ccc([N+](=O)[O-])cc3)o2)C(=O)N1 [Dantrolene sodium salt] (20 µM),1.06
10,CN1CCCN=C1/C=C/c1cccs1 [Pyrantel tartrate] (20 µM),1.03
11,C[C@H](CCc1ccccc1)NC[C@H](O)c1ccc(O)c(C(N)=O)c1 [Dilevalol] (20 µM),0.974
12,CN1CCC(=C2c3ccccc3CCc3sccc32)CC1 [Pizotifen malate] (20 µM),1.04
13,CCOC(=O)c1ccc(C#Cc2ccc3c(c2)C(C)(C)CCS3)nc1 [Tazarotene] (20 µM),0.942
14,CCC(=O)OCC(=O)[C@@]1(OC(=O)CC)[C@@H](C)C[C@H]2[C@@H]3CCC4=CC(=O)C=C[C@]4(C)[C@@]3(Cl)[C@@H](O)C[C@@]21C [Beclomethasone dipropionate] (20 µM),1.02
15,CC1=NN(c2ccccc2)C(=O)C1 [Edaravone] (20 µM),0.986
16,CO/N=C(\C(=O)N[C@@H]1C(=O)N2C(C(=O)OCOC(=O)C(C)(C)C)=C(/C=C\c3scnc3C)CS[C@H]12)c1csc(N)n1 [Cefditoren Pivoxil] (20 µM),1.18
17,Nc1ncnc2c1ncn2[C@@H]1O[C@H](CO)[C@@H](O)[C@@H]1O [Vidarabine] (20 µM),0.957
18,O=C(O)c1ccccc1Nc1cccc(C(F)(F)F)c1 [Flufenamic acid] (20 µM),1.03
19,CCc1ccc(CCOc2ccc(CC3SC(=O)NC3=O)cc2)nc1 (centres undefined) [Pioglitazone] (20 µM),0.968

# Source: the supplement of paper PMC12494721
